Bioassay records deposited in PubChem BioAssay by National Center for Advancing Translational Sciences (NCATS).
A selection: hits, their analogues and other compounds. The true share with any hit is near 1%.
RXFP1 ag: RXFP1 (human) receptor agonism; Q9HBX9; HEK293T-RXFP1 cAMP TR-FRET, 30 min; response scale: percent of porcine relaxin response, buffer zero; Potency, µM (doses to about 57.5 µM), without a hit: at the top dose activation, actives largely listed as activators; 370,000 compounds, 0.3% hits; AID 2676; active = well fitted activation curve with a large enough effect; inconclusive = small, poorly fitted or top-dose-only effect; also: potency is read from the fitted curve at half-maximal effect; % is scaled to controls: 0 for no effect and ±100 for the full control effect; nearly all actives have a fitted effect of over 60% in size
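HEK293T cells stably expressing RXFP1 were pretreated with the PDE4 inhibitor Ro 20174, exposed to compounds for 30 min at 37C, lysed, and cAMP was read by TR-FRET. Data normalized to buffer (basal) and 29 nM porcine relaxin (100%).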
gsp agonist: activates gsp, the McCune-Albright syndrome mutation. gsp mutant cells, cAMP HTRF, 30 min. Potency, µM (series often up to 76.9 µM), for the others: at the top dose activation (cAMP increase), usual class: activators. 340,000 compounds, 0.13% hits. AID 624287; active = well fitted activation curve with a large enough effect; inconclusive = small, poorly fitted or top-dose-only effect, or another doubt; inactive = no such curve, though single readings can be large or run the other way; cell line not stated here;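 also: phosphodiesterase inhibitor Ro 20-1724 added with compounds to block cAMP breakdown; potency is read from the fitted curve at half-maximal effect; nearly all actives have a fitted effect of over 60% in size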
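Cells stably selected in G418 were plated at 2000/well, grown 16-24 hr, then given compounds in DMSO with the PDE inhibitor […] (300 uM solution added) for 30 min at 37C; cAMP was read by HTRF.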
TSHR antagonist: antagonists of human thyroid stimulating hormone receptor; P16473; TSHR-expressing cells, TSH-stimulated cAMP HTRF, 2 h; stronger effect = lower value; activity change, negative = inhibition, % at 11.5 µM; 330,000 compounds, 0.2% hits;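 active = activity change below a set negative limit, meaning inhibition stronger than a set level, cut at about -70% in these data; inconclusive = activity change between two set negative limits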; also: % is scaled to controls: 0 for no effect and ±100 for the full control effect
Target sequence (P16473 whole entry, looked up): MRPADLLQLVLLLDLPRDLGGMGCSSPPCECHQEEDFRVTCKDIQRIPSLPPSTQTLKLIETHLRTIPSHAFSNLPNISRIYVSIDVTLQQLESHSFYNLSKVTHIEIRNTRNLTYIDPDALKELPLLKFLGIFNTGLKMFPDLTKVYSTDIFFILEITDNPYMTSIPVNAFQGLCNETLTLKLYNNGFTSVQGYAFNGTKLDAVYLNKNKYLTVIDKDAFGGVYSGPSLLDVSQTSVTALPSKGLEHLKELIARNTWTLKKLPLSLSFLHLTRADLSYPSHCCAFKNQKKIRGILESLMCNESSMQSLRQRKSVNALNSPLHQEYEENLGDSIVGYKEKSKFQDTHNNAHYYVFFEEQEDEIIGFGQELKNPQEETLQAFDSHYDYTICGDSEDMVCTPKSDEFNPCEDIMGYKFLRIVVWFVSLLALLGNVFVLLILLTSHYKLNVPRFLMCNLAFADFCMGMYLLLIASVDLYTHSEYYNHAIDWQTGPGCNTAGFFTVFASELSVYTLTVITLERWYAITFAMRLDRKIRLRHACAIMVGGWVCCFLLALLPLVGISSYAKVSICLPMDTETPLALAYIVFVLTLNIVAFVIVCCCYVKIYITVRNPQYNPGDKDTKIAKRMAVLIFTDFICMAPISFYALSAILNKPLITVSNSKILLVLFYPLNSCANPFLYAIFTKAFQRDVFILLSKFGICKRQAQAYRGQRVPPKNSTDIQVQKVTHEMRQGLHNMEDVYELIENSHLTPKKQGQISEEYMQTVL
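Competitive HTRF cAMP read-out (cryptate anti-cAMP antibody, cAMP-d2; 30 min, room temperature) in freshly harvested TSHR cells. Compounds added before TSH at EC80 (4nM final), followed by 2 hours' incubation at 37 deg C.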
RXFP1 antag: blocks the human relaxin receptor RXFP1; HEK293-RXFP1, relaxin-stimulated cAMP HTRF, 30 min; stronger effect = lower value; activity change, negative = inhibition, % at 57.5 µM; 350,000 compounds, 0.59% hits; AID 1259400;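 active = activity change of -60% or lower, but not beyond a set lower limit; inconclusive = change between -60% and -40%, or beyond the set limit; inactive = change above -40%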; also: % is scaled to controls: 0 for no effect and ±100 for the full control effect
gsp antagonist: gsp mutant antagonism; gsp-mutant cells, cAMP HTRF, 30 min; Potency, µM (titrated, usually from 76.9 µM), inactives show at the top dose activity change, negative = inhibition, hits mostly inhibitors; 340,000 compounds, 0.4% hits; calls by dose curve; cell line not stated here;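 also: intracellular cAMP measured with PDE inhibitor Ro 20-1724 present during compound exposure; potency is read from the fitted curve at half-maximal effect; % is scaled to controls: 0 for no effect and ±100 for the full control effect; nearly all actives have a fitted effect of over 65% in size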
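Cells in G418 medium, seeded 16-24 h, 37C; buffer exchange to DPBS + 1 mM CaCl2, 0.5 mM MgCl2, 0.05% BSA; cpds in DMSO + […] (300 uM stock), 30 min 37C; HTRF cAMP detection.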
The depositor's hits bear a star; [ ] = remark or other dose.

What do the screens show for `O=c1[nH]c2ccccc2n1CCCN1CCCCC1`?
RXFP1 ag: 0%; gsp agonist: -2%[15.4 µM]; TSHR antagonist: 8; RXFP1 antag: -31; gsp antagonist: 19%

What do the screens show for `Cc1ccc(-c2nnc(-n3nc(C)cc3C)c3ccccc23)cc1`?
RXFP1 ag: -1%; gsp agonist: 2%; TSHR antagonist: -1; RXFP1 antag: -2; gsp antagonist: 35µM*

How did CC1=C/C(=N\OS(=O)(=O)c2ccccc2)C(C)=CC1=O do in these assays?
RXFP1 ag: -3%; gsp agonist: -29%; TSHR antagonist: -84*; RXFP1 antag: inconclusive; gsp antagonist: 28µM*

What do the screens show for `O=C(Nc1cccc(S(=O)(=O)N2CCCCC2)c1)c1ccc2c(=O)n3c(nc2c1)CCCCC3`?
RXFP1 ag: 1%; gsp agonist: 5%; TSHR antagonist: -77*; RXFP1 antag: 2; gsp antagonist: inconclusive

Results for CCc1c(C(=O)NCCc2ccc(N3CCCCC3)cc2)[nH]c2ccc(Cl)cc12 ?
TSHR antagonist: -20

What do the screens show for `Cc1ccc(-c2cc(C(F)(F)F)n3ncc(C(=O)O)c3n2)cc1`?
RXFP1 ag: 0%; gsp agonist: -3%; TSHR antagonist: -2; RXFP1 antag: 5; gsp antagonist: -13%

What do the screens show for `N#Cc1nc(COc2ccccc2)oc1NCCN1CCOCC1`?
RXFP1 ag: 1%; gsp agonist: -6%[15.4 µM]; TSHR antagonist: -9; RXFP1 antag: -18; gsp antagonist: -7%

What do the screens show for `COc1ccccc1N1CCN(CC(O)COc2ccc(C)cc2C(C)(C)C)CC1` (stereo not drawn)?
RXFP1 ag: 6%; RXFP1 antag: -83*

Results for Cc1ccccc1S(=O)Cc1ccc(C(=O)N2CCN(c3cccc(C)c3C)CC2)o1 (stereo not drawn) ?
RXFP1 ag: 6%; RXFP1 antag: -98*

Results for COc1ccccc1N1CCN(CC(O)COc2cc(C)cc(C)c2)CC1 (stereo not drawn) ?
RXFP1 ag: -1%; RXFP1 antag: -6

What do the screens show for `COc1ccc(OC)c(NC(=O)c2cccc(N3C(=O)C4C5CCC(C5)C4C3=O)c2)c1` (stereo not drawn)?
RXFP1 ag: -3%; gsp agonist: -40%; TSHR antagonist: -27; RXFP1 antag: 1; gsp antagonist: inconclusive

What do the screens show for `O=C(CSc1n[nH]c(=O)n1C1CC1)Nc1cc(Cl)ccc1Oc1ccccc1`?
RXFP1 ag: 0%; gsp agonist: -3%; TSHR antagonist: -9; RXFP1 antag: -6; gsp antagonist: 35µM*

How did Cc1ccccc1OCC(=O)Nc1ccc2nc(SCC(=O)N3CCCC3)sc2c1 do in these assays?
RXFP1 ag: 3%; RXFP1 antag: -86*

How did CC(=O)Nc1ccc(NC(=O)CSc2nnc3ccc(-c4ccccn4)nn23)cc1 do in these assays?
RXFP1 ag: 4%; gsp agonist: 11%[15.4 µM]; TSHR antagonist: -1; RXFP1 antag: -106*; gsp antagonist: 0%

How did O=C(CSc1ncnc2c1oc1ccccc12)c1cccs1 do in these assays?
RXFP1 ag: 22µM*; gsp agonist: inconclusive; TSHR antagonist: 69; RXFP1 antag: 1; gsp antagonist: -2%

What do the screens show for `COc1cc(-c2n[nH]c(=S)n2-c2ccc(C)cc2)cc(OC)c1OC`?
RXFP1 ag: -1%; gsp agonist: 14µM*; TSHR antagonist: 9; RXFP1 antag: -14; gsp antagonist: -8%

How did CCSc1nc2sc3c(c2c(=O)[nH]1)CC(C)(CC)OC3 (stereo not drawn) do in these assays?
RXFP1 ag: 0%; gsp agonist: -6%; TSHR antagonist: -4; RXFP1 antag: -6; gsp antagonist: 5%

What do the screens show for `Cc1cc(NC(=O)CCc2nc3cccnc3n2-c2ccccc2)ccc1Br`?
RXFP1 ag: -2%; RXFP1 antag: -21

What do the screens show for `COc1ccccc1CNC(=O)c1ccc2c(=O)n(CCCN3CCCC3=O)c(=S)[nH]c2c1`?
RXFP1 ag: 10%; gsp agonist: 2%[15.4 µM]; TSHR antagonist: -3; RXFP1 antag: -65*; gsp antagonist: -6%
